In PubChem BioAssay:
The source made the active and inactive calls.

Assays:
[1] = E. coli DRC41 culture turbidity changes, primary screen, E. coli filamentation inducer project, strain DRC41, OD650, 48 h (AID 1152);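 also: E. coli MC1000 strain DRC41 lacking acrAB efflux pump and sulA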; conditions: E. coli DRC41 (acrAB sulA), higher = more signal, called active from +8 up or from −8 down
[2] = small-molecule binders of probe aLefty1, primary screen, biochemical, small-molecule microarray, 635/667 nm fluorescence (AID 1153); conditions: higher = more signal;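 also: score merges spot fluorescence with signal-to-noise ratio from the scanned slide images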
[3] = PSAC antagonists in infected red cells, primary screen, cell-based, P. falciparum Indochina, OD700, 1 h (AID 1154); conditions: P. falciparum Indochina infected RBC osmotic lysis, higher = more signal, called active from +8 up or from −8 down
[4] = PSAC antagonists in infected red cells, primary screen, cell-based, P. falciparum Indochina, OD700, 2 h (AID 1155);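 also: lysis reports solute entry through the parasite surface anion channel PSAC; channel blockers reduce lysis of infected cells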; conditions: P. falciparum Indochina infected erythrocytes, osmotic lysis OD700; higher = more signal, called active from +8 up or from −8 down
[5] = osmotic lysis modulators in infected erythrocytes, primary screen, PSAC antagonist project, cell-based, P. falciparum Indochina, OD700, 3 h (AID 1156); conditions: higher = more signal, called active from +8 up or from −8 down
[6] = PSAC antagonists in infected red cells, primary screen, cell-based, P. falciparum Indochina, OD700, 18 h (AID 1157); conditions: P. falciparum Indochina infected erythrocytes, osmotic lysis OD700, 18 h; higher = more signal, called active from +8 up or from −8 down
[7] = modulators of S6 phosphorylation in cells, primary screen, cell-based, A549, cytoblot, luminescence, serum-stimulated (AID 1158); conditions: A549 phospho-S6 cytoblot, 5 h, higher = more signal;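 also: serum-stimulated A549 lung adenocarcinoma cells; signal is phosphorylated S6 detected by cytoblot immunostaining with HRP secondary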
[8] = molecular target: NADPH oxidase 2 (Homo sapiens) (UniProt P04839); test: NOX2-dependent H2O2 signal modulators, primary screen, NOX inhibitor project, cell-based, HEK293-NOX2, PMA-stimulated, Amplex Red fluorescence (AID 1159); conditions: 45 min, higher = more signal, called active from +8 up or from −8 down; also: test concentration not given here
Chain of NADPH oxidase 2 (Homo sapiens) (P04839 whole entry, looked up): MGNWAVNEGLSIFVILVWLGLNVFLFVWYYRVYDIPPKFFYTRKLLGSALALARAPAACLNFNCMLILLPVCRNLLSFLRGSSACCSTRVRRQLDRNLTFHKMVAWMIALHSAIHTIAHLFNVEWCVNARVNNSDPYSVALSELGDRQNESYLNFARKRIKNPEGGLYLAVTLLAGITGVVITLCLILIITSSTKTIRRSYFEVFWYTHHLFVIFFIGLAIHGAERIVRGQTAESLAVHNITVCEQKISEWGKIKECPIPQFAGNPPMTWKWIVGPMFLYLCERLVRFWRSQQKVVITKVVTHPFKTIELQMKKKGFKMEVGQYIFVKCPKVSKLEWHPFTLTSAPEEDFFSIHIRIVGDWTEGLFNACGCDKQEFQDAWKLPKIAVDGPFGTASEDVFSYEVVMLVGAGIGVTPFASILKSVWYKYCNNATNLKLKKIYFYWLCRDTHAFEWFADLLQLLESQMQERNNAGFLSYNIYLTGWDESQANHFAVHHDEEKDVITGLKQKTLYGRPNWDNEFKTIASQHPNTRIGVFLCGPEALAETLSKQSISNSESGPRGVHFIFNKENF

[9] = molecular target: NADPH oxidase 4 (Homo sapiens) (UniProt Q9NPH5); test: NOX4-dependent H2O2 signal modulators, primary screen, NOX inhibitor project, cell-based, HEK293-NOX4, tetracycline-induced, Amplex Red fluorescence (AID 1160); conditions: 45 min, higher = more signal, called active from +8 up or from −8 down
Chain of NADPH oxidase 4 (Homo sapiens) (Q9NPH5 whole entry, looked up): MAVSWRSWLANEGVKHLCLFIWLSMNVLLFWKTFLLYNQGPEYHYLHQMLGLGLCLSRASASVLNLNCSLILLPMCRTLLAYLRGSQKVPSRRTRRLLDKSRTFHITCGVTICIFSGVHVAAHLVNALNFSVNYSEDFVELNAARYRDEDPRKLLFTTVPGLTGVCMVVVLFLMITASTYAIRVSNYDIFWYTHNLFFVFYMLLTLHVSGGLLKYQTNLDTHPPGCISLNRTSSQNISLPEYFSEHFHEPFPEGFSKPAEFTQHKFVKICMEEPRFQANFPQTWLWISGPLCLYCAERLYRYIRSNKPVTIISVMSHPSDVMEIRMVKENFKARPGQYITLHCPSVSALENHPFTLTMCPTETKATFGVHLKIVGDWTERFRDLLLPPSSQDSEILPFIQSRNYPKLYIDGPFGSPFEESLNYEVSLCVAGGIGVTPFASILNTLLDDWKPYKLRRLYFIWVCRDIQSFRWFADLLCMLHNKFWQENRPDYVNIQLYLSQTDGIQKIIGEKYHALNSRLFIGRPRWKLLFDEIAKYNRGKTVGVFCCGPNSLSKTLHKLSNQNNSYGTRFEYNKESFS

[10] = molecular target: NADPH oxidase 5 (Homo sapiens) (UniProt Q96PH1); test: NOX5-dependent H2O2 signal modulators, primary screen, NOX inhibitor project, cell-based, HEK293-NOX5, Amplex Red fluorescence (AID 1161); conditions: HEK293-NOX5, ionomycin, 45 min, higher = more signal
Chain of NADPH oxidase 5 (Homo sapiens) (Q96PH1 whole entry, looked up): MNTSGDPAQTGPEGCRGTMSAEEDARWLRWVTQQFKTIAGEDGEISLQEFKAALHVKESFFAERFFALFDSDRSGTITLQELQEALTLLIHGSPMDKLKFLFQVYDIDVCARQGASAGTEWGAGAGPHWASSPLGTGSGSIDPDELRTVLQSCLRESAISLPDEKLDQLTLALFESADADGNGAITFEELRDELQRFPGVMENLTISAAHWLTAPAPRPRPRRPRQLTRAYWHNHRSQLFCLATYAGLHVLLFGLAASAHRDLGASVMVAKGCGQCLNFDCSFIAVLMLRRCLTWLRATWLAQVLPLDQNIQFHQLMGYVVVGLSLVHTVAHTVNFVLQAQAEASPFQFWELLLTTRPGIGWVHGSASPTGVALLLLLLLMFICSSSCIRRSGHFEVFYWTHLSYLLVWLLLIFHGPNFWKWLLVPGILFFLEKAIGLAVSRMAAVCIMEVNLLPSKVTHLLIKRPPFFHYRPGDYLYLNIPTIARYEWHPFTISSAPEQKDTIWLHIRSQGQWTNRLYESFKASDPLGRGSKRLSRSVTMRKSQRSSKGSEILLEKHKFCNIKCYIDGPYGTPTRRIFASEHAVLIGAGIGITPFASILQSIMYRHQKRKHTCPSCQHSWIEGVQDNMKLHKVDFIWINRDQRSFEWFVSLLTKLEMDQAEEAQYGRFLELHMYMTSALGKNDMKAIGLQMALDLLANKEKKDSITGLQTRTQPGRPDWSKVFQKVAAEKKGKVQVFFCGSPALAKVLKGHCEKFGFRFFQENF

[11] = A549 cell viability effects, profiling panel, calcein-AM fluorescence, 48 h, basal (AID 1162); conditions: higher = more signal; also: test concentration not given here
[12] = adipocyte viability effects, profiling panel, cell-based, 3T3-L1 adipocytes, calcein-AM fluorescence, 48 h, basal (AID 1163); conditions: 3T3-L1 adipocytes viability, higher = more signal; also: test concentration not given here
[13] = HepG2 cell viability effects, profiling panel, calcein-AM fluorescence, 48 h, basal (AID 1164); conditions: higher = more signal; also: test concentration not given here
[14] = MM1S cell viability effects, profiling panel, calcein-AM fluorescence, 48 h, basal (AID 1165); conditions: higher = more signal;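 also: viability of MM1S multiple myeloma cells under basal unstimulated conditions; test concentration not given here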
[15] = basal RPMI8226 viability, no added stimulus, profiling panel, cell-based, calcein-AM fluorescence, 48 h, PK04 Diversity Set (AID 1166); conditions: RPMI8226 myeloma viability, higher = more signal;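 also: cells grown under basal conditions without added stimulus; test concentration not given here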
[16] = basal HepG2 mitochondrial membrane potential changes, profiling panel, cell-based, JC-1 fluorescence, 24 h, 100 nL compound (AID 1167); conditions: higher = more signal; also: test concentration not given here
[17] = basal 3T3-L1 adipocyte mitochondrial potential changes, profiling panel, cell-based, JC-1 fluorescence, 3T3-L1 adipocytes, 24 h, 100 nL compound (AID 1168); conditions: JC-1 mitochondrial fluorescence, higher = more signal, called active from +8 up or from −8 down; also: test concentration not given here
[18] = basal RPMI8226 mitochondrial membrane potential changes, profiling panel, cell-based, JC-1 fluorescence, 24 h, 100 nL compound (AID 1169); conditions: RPMI8226 myeloma, JC-1 mitochondrial potential fluorescence, higher = more signal; also: test concentration not given here
[19] = basal MM1S mitochondrial membrane potential changes, profiling panel, cell-based, JC-1 fluorescence, 24 h, 100 nL compound (AID 1170); conditions: higher = more signal; also: test concentration not given here
[20] = A549 lung cancer cell viability effects, profiling panel, resazurin fluorescence, 24 h, PK04 Diversity Set (AID 1171); conditions: higher = more signal, called active from +8 up or from −8 down; also: test concentration not given here

SMILES	z-score [1]	composite z-score [2]	z-score [3]	z-score [4]	z-score [5]	z-score [6]	z-score [7]	z-score [8]	z-score [9]	z-score [10]	z-score [11]	z-score [12]	z-score [13]	z-score [14]	z-score [15]	z-score [16]	z-score [17]	z-score [18]	z-score [19]	z-score [20]
COCCOC(=O)N1C(=O)[C@@]2(c3cc(C#CCC(C(=O)OC)C(=O)OC)ccc31)[C@H](C(=O)N1CCc3cc(OC)c(OC)cc3C1)[C@H]1C(=O)O[C@H](c3ccccc3)[C@H](c3ccccc3)N1[C@@H]2c1ccc(O)cc1	-0.0961 (inactive)	0.191	0.577 (inactive)	0.524 (inactive)	-0.5 (inactive)	0.0513 (inactive)	-0.111	1.91 (inactive)	0.862 (inactive)	0.912	0.373	0.643	0.391	-0.422	-1.54	0.448	-0.216 (inactive)	0.109	0.516	0.0392 (inactive)
C=CCC(OC(C)=O)[C@@H]1[C@@H](N(Cc2cc3ccccc3o2)C(=O)Cc2ccc(OC)cc2)c2cc(OCCCO)ccc2N1C(=O)Cc1ccc(OC)cc1 (stereo not given in full)	-0.759 (inactive)	0.0091	2.19 (inactive)	0.297 (inactive)	1.23 (inactive)	0.336 (inactive)	-0.0725	-0.685 (inactive)	-0.727 (inactive)	-2.19	0.3	1.71	0.128	0.708	-1.74	2.14	-0.184 (inactive)	-0.566	0.799	-0.914 (inactive)
[N-]=[N+]=NCc1ccccc1[C@@H]1OC(c2ccc(OCCCO)cc2)=N[C@]1(Cc1ccccc1)C(=O)NCc1ccccc1	0.251 (inactive)	0.219	18.4 (active)	4.26 (inactive)	1.52 (inactive)	0.983 (inactive)	0.0369	-3.27 (inactive)	1.15 (inactive)	0.85	0.53	0.592	0.293	-0.856	-0.0369	0.152	0.594 (inactive)	-0.994	-0.921	0.267 (inactive)
N#Cc1ccc(C(O)C2C=CC3C(=O)N(c4ccccc4)C(=O)C3N2Nc2ccc([N+](=O)[O-])cc2)cc1 (stereo not given)	-0.955 (inactive)	0.391	25.8 (active)	12.8 (active)	2.25 (inactive)	1.56 (inactive)	-0.283	-0.562 (inactive)	-2.25 (inactive)	-1.83	-0.211	-1.46	0.436	-0.0671	-0.333	-2.66	-1.78 (inactive)	0.5	-1.43	-0.233 (inactive)
C=CC[C@@]1(C(=O)O)N=C(c2ccc(OCCCO)cc2)O[C@@H]1c1ccccc1CN=[N+]=[N-]	0.578 (inactive)	-0.335	25.8 (active)	16.5 (active)	1.15 (inactive)	1.71 (inactive)	0.842	-0.235 (inactive)	1.24 (inactive)	0.186	-0.473	0.891	0.545	0.15	0.0466	0.171	-0.164 (inactive)	-0.973	-1.54	0.611 (inactive)
CN(C)CCCNC(=O)[C@@H]1c2ccccc2C(=O)N(C2Cc3ccccc3C2)[C@H]1c1ccc(CO)cc1	0.776 (inactive)	-0.765	3.98 (inactive)	0.517 (inactive)	1.79 (inactive)	0.281 (inactive)	-0.421	0.498 (inactive)	1.25 (inactive)	0.545	1.61	0.121	1.99	-0.233	-1.28	3.81	0.571 (inactive)	-0.066	-0.311	0.267 (inactive)
C[C@@H](OCc1ccccc1)C1NC(=O)[C@@]23C(=O)N[C@@H](Cc4ccccc4)C2[C@H](C)[C@@]2(C)O[C@H]2C3/C=C/C/C=C\CNC(=O)[C@H](Cc2ccccc2)NC1=O (stereo not given in full)	0.725 (inactive)	-0.0544	1.18 (inactive)	0.012 (inactive)	0.526 (inactive)	0.156 (inactive)	0.858	0.487 (inactive)	0.924 (inactive)	0.349	0.247	0.854	0.235	-1.42	-2.1	0.637	-0.355 (inactive)	-0.497	0.546	-0.792 (inactive)
CCCC[C@@H]1C[C@H]1[C@@H](NC(=O)Cc1ccccc1)c1ccc(Cl)cc1	-1.71 (inactive)	0.509	1.15 (inactive)	1.03 (inactive)	2.18 (inactive)	1.53 (inactive)	-1.06	-0.795 (inactive)	-0.195 (inactive)	1.88	-1.07	-0.669	-1.9	-3.46	-4.66	-4.92	-1.27 (inactive)	-0.906	-2.89	3.48 (inactive)
CC(C)c1ccc(NN2C(C(O)C(C)C)C=CC3C(=O)N(c4ccccc4)C(=O)C32)cc1 (stereo not given)	-0.671 (inactive)	0.996	1.37 (inactive)	0.83 (inactive)	0.42 (inactive)	1.37 (inactive)	-0.452	-0.862 (inactive)	-4.22 (inactive)	-4.95	-0.149	-0.0009	-0.463	-0.871	-0.542	-0.419	-1.52 (inactive)	-0.692	0.54	-1.28 (inactive)
C=C(/C(=C/C[C@@H](OC(C)=O)c1ccccc1OCCO)c1cc(C(=O)OC)ccc1OC)C(C)C	0.516 (inactive)	-0.0545	14.6 (active)	2.61 (inactive)	1.4 (inactive)	0.994 (inactive)	0.0105	1.58 (inactive)	-0.286 (inactive)	-1.43	0.793	-0.515	0.561	-3.21	-1.11	0.605	0.118 (inactive)	0.367	-0.503	0.583 (inactive)
COc1ccc(CCNC(=O)[C@@]2(C)c3ccccc3C(=O)N(Cc3cc(C(F)(F)F)cc(C(F)(F)F)c3)[C@H]2c2ccc(CO)cc2)cc1	1.28 (inactive)	-0.216	8.19 (active)	0.566 (inactive)	1.85 (inactive)	-0.388 (inactive)	2.76	-3.19 (inactive)	-1.7 (inactive)	-2.75	0.0571	1.28	-0.23	-2.16	-3.99	1.11	-0.299 (inactive)	-0.428	0.783	0.616 (inactive)
COCCOC(=O)N1C(=O)[C@@]2(c3cc(C#CC4(O)CCCCCC4)ccc31)[C@H](c1ccccc1OCCO)N1[C@H](c3ccccc3)[C@H](c3ccccc3)OC(=O)[C@H]1[C@@H]2C(=O)N1CCCCCCC1	0.499 (inactive)	2.49	0.257 (inactive)	0.755 (inactive)	0.196 (inactive)	0.653 (inactive)	0.119	0.297 (inactive)	0.104 (inactive)	1.13	-0.971	0.723	0.818	-1.45	-1.99	-0.286	0.454 (inactive)	-0.557	-1.34	-0.141 (inactive)
COC(=O)C1=CC(CCCO)=CC(C2CC2)N(Cc2cccc(OC(F)(F)F)c2)C=C1C(=O)OC (stereo not given)	-1.16 (inactive)	0.193	3.22 (inactive)	0.455 (inactive)	-0.623 (inactive)	0.526 (inactive)	0.204	-0.179 (inactive)	-0.34 (inactive)	0.973	-0.851	0.589	0.525	-0.525	-0.708	1.18	0.767 (inactive)	-0.862	-0.159	0.644 (inactive)
